From ChEMBL document CHEMBL3433997, “St. Jude Leishmania screening dataset” (2016)

Assays:
Assay type in all cases: functional
[1] = target: Solute carrier family 2, facilitated glucose transporter member 1 (Homo sapiens) (UniProt P11166); assay: ST_JUDE_LEISH: Cytotoxicity at 2uM final concentration against transgenic Leishmania Mexicana promastigotes LmGLUT1 that are glucose transport deficient and complemented with the human glucose transporter GLUT1. Activity is measured by DNA content using SYBR green in vitro
Chain of Solute carrier family 2, facilitated glucose transporter member 1 (Homo sapiens) (P11166 whole entry): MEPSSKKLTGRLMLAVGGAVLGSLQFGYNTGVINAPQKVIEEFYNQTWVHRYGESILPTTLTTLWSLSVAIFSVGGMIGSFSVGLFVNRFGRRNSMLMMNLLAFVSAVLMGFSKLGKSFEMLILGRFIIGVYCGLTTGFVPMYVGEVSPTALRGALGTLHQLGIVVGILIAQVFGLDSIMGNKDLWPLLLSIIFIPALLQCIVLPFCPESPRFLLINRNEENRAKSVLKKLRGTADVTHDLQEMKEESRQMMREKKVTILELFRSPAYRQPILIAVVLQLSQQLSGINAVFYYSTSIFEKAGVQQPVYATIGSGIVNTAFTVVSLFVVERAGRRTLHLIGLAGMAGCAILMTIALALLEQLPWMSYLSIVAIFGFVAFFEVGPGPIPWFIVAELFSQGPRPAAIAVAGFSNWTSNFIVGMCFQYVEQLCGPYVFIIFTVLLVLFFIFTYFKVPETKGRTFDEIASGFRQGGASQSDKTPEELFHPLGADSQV

[2] = target: Hexose transporter 1 (Plasmodium falciparum) (UniProt O97467); assay: ST_JUDE_LEISH: Cytotoxicity at 2uM final concentration against transgenic Leishmania Mexicana promastigotes LmPfHT that are glucose transport deficient and complemented with the Plasmodium falciparum hexose transporter. Activity is measured by DNA content using SYBR green in vitro
[3] = target: Glucose transporter (Leishmania mexicana) (UniProt O61059); assay: ST_JUDE_LEISH: Cytotoxicity at 2uM final concentration against transgenic Leishmania Mexicana promastigotes LmGT2 that are glucose transport deficient and complemented with the L. Mexicana glucose transporter 2. Activity is measured by DNA content using SYBR green in vitro

Which inhibition [1] does the source give for `CC(C)n1ncc2c(C(=O)N3CCCCCC3)cc(-c3ccccc3)nc21` here?
The inhibition was -0.35%.

What about the inhibition [2] of the same molecule?
The inhibition was -0.92%.

And the inhibition [3]?
Its inhibition is -5.3%.

With `O=S(=O)(NCCN1CCCC1)c1ccc(-c2ccc(CNCc3ccsc3)cc2)s1` as the molecule, how does the inhibition [1] read?
Its inhibition is 10.5%.

And the inhibition [2]?
The inhibition was 7.66%.

And the inhibition [3]?
Its inhibition is 4.76%.

How did the inhibition [1] turn out when `CN1CCN(c2ccc(-c3cccc(NC(=O)c4cccc(Cl)c4)c3)nn2)CC1` was run?
The inhibition was 2.62%.

What about the inhibition [2] of the same molecule?
The inhibition was 1.54%.

And the inhibition [3]?
The inhibition was 3.23%.

With `CCc1c(CCNCCCCCCNCCc2ccc3c(c2C)OCO3)ccc2c1OCO2` as the molecule, how does the inhibition [1] read?
The inhibition was 8.6%.

What about the inhibition [2] of the same molecule?
Its inhibition is 5.13%.

What about the inhibition [3] of the same molecule?
Its inhibition is 10.6%.

`CS(=O)(=O)N1CC2(CCN(CCC(NC(=O)Nc3ccccc3)c3ccc(Cl)c(Cl)c3)CC2)c2ccccc21` (centres undefined) was tested. Which inhibition [1] did it give?
Its inhibition is 3.59%.

What about the inhibition [2] of the same molecule?
The inhibition was 3.17%.

And the inhibition [3]?
The inhibition was 3.05%.

Which inhibition [1] does the source give for `CCc1c(C)nc(-n2nc(C)cc2NC(=O)C2c3ccccc3Oc3ccccc32)[nH]c1=O` here?
The inhibition was -0.64%.

And the inhibition [2]?
Its inhibition is -0.55%.

What about the inhibition [3] of the same molecule?
Its inhibition is 3.35%.

Which inhibition [1] does the source give for `FC(F)(F)c1ccc2[nH]c(-c3ccc(-c4ccc(CN5CCN(c6ccncc6)CC5)cc4)cc3)nc2c1` here?
The inhibition was 77.4%.

What about the inhibition [2] of the same molecule?
The inhibition was 85.7%.

What about the inhibition [3] of the same molecule?
Its inhibition is 69%.

Which inhibition [1] does the source give for `CCOc1ccc2c(=NN=Cc3ccccn3)cc(C)[nH]c2c1` here?
The inhibition was 9.68%.

What about the inhibition [2] of the same molecule?
Its inhibition is 7.32%.

And the inhibition [3]?
Its inhibition is 6.78%.

Which results are given for `O=C(Nc1cc(F)c(F)c(-c2cccnc2)c1)N1CCc2cc(Cl)c(Cl)cc21`?
inhibition [1]: 0.67%; inhibition [2]: -1.8%; inhibition [3]: -0.31%

Which results are given for `c1ccc2c(NCCc3c[nH]cn3)c3ccccc3nc2c1`?
inhibition [1]: 0.58%; inhibition [2]: 4.05%; inhibition [3]: 2.23%

Which results are given for `O=C(Nc1ccc(Oc2ccccc2)cc1)N[C@@H](Cc1ccc(O)cc1)C(=O)NC1CCN(Cc2ccc(O)c([N+](=O)[O-])c2)C1` (some centres undefined)?
inhibition [1]: 2.19%; inhibition [2]: 1.19%; inhibition [3]: 0.33%

Which inhibition [1] does the source give for `CN(C)CCNCc1cccc(-c2ccc3c(Nc4ccc(Oc5ccccn5)cc4)ccnc3c2)c1` here?
The inhibition was 0.48%.

And the inhibition [2]?
The inhibition was 1.4%.

And the inhibition [3]?
Its inhibition is 0.21%.

Which inhibition [1] does the source give for `Cc1ccc(Nc2c3ccccc3nc3ccc(C)cc23)cc1` here?
The inhibition was 4.86%.

And the inhibition [2]?
The inhibition was 7.1%.

What about the inhibition [3] of the same molecule?
The inhibition was 2.9%.

What does the source list for `O=C(c1ccc(-c2ccc(-c3nc4ccccc4[nH]3)s2)cc1)N1CCCCC1CN1CCC(O)C1` (centres undefined)?
inhibition [1]: 3.07%; inhibition [2]: 2.95%; inhibition [3]: 4.01%

How did the inhibition [1] turn out when `CCCCc1ccc(C(=O)Nc2ccc3nc(N4CCN(C)CC4)cc(C)c3c2)cc1` was run?
Its inhibition is 2.19%.

And the inhibition [2]?
The inhibition was 3.48%.

And the inhibition [3]?
The inhibition was 3.48%.

What does the source list for `CCOc1ccc2nc(C)cc(N/N=C/c3cccc([N+](=O)[O-])c3)c2c1`?
inhibition [1]: 0.39%; inhibition [2]: 0.05%; inhibition [3]: -1.04%

`N[C@@H](Cc1cc(I)c(Oc2ccc(O)c(C(=O)O)c2)c(I)c1)C(=O)O` was tested. Which inhibition [1] did it give?
The inhibition was 3.18%.

What about the inhibition [2] of the same molecule?
The inhibition was 3.91%.

And the inhibition [3]?
The inhibition was 3.61%.

What does the source list for `Cc1cc(C)c(O)c(-c2cc(C(=O)Nc3ccc(S(=O)(=O)N4CC(C)OC(C)C4)cc3)[nH]n2)c1` (centres undefined)?
inhibition [1]: 3.1%; inhibition [2]: 1.95%; inhibition [3]: 0.01%

Which inhibition [1] does the source give for `CCC(N)(C#Cc1ccc(-c2c(C)[nH]c(C)c(Br)c2=O)cc1)CC` here?
The inhibition was 2.45%.

What about the inhibition [2] of the same molecule?
The inhibition was 2.05%.

What about the inhibition [3] of the same molecule?
The inhibition was 0.36%.

Which results are given for `COc1ccc(CNc2nc(Nc3cccc(C#N)c3)nc(Nc3cccc(C#N)c3)n2)cc1Cl`?
inhibition [1]: 3.25%; inhibition [2]: 0.95%; inhibition [3]: -1.38%

`CCOC(=O)c1ccc(COc2ccc(C)nc2)cc1` was tested. Which inhibition [1] did it give?
The inhibition was -1.54%.

What about the inhibition [2] of the same molecule?
The inhibition was -0.85%.

What about the inhibition [3] of the same molecule?
The inhibition was 0.17%.

`Cc1nccc2c(NC(=O)N[C@@H]3CCN(c4ncc(C(F)(F)F)cc4Br)C3)cccc12` was tested. Which inhibition [1] did it give?
Its inhibition is 1.06%.

What about the inhibition [2] of the same molecule?
Its inhibition is 1.71%.

And the inhibition [3]?
Its inhibition is 0.74%.

`CCCc1cc(N2CCC(N3CCCC3)CC2)nc(Nc2ccc(Cl)cc2)n1` was tested. Which inhibition [1] did it give?
The inhibition was -1.71%.

And the inhibition [2]?
Its inhibition is 2.3%.

And the inhibition [3]?
Its inhibition is 0.85%.

Which results are given for `NCCNS(=O)(=O)c1ccc(-c2ccnc3[nH]c(-c4ccncc4)cc23)cc1`?
inhibition [1]: 0.72%; inhibition [2]: 1.19%; inhibition [3]: 0.62%

What does the source list for `Cn1nc(-c2ccc(Cl)cc2)c2cc(C(=O)NCCN3CCOCC3)sc21`?
inhibition [1]: -0.16%; inhibition [2]: 1.5%; inhibition [3]: -0.52%

With `O=C(/C=C/c1ccccc1)N1CCOC(CCN2CCC(c3ccccc3)CC2)(c2ccc(Cl)c(Cl)c2)C1` (centres undefined) as the molecule, how does the inhibition [1] read?
Its inhibition is 13.3%.

What about the inhibition [2] of the same molecule?
The inhibition was 7.51%.

And the inhibition [3]?
Its inhibition is 7.43%.

With `COc1ccc2nc(C)cc(Nc3ccc(Oc4ccc(Cl)c5ccccc45)c(Cl)c3)c2c1` as the molecule, how does the inhibition [1] read?
The inhibition was 12.8%.

And the inhibition [2]?
Its inhibition is 10.2%.

And the inhibition [3]?
Its inhibition is 5.43%.

For `CN(C)CCNc1nccc(N2CCc3ncnc(Nc4ccc(OCc5cccc(F)c5)c(Cl)c4)c3C2)n1`, which inhibition [1] is on record?
The inhibition was 20%.

What about the inhibition [2] of the same molecule?
Its inhibition is 28.4%.

And the inhibition [3]?
Its inhibition is 3.49%.

`Cc1cccc2nc(-c3cccc(-c4cccc(CNCCc5ccncc5)c4)c3)[nH]c12` was tested. Which inhibition [1] did it give?
The inhibition was -1.47%.

And the inhibition [2]?
The inhibition was 1.2%.

What about the inhibition [3] of the same molecule?
The inhibition was -1.48%.

`O=C(/C=C/c1ccc(Cl)c(Cl)c1)NCCCCCN1CCN(C(=O)Nc2cccc(F)c2)CC1` was tested. Which inhibition [1] did it give?
Its inhibition is 3.99%.

What about the inhibition [2] of the same molecule?
The inhibition was 2.95%.

What about the inhibition [3] of the same molecule?
Its inhibition is 2.33%.

How did the inhibition [1] turn out when `CN(C)Cc1ccc(-c2ccc3c(Nc4ccc(Oc5ccccc5)cc4)ccnc3c2)o1` was run?
Its inhibition is 0.83%.

What about the inhibition [2] of the same molecule?
Its inhibition is 0.83%.

And the inhibition [3]?
Its inhibition is 2.26%.

`O=C(CC1CCCC1)Nc1ccc2c(c1)CCC2` was tested. Which inhibition [1] did it give?
Its inhibition is 2.83%.

What about the inhibition [2] of the same molecule?
The inhibition was 3.17%.

And the inhibition [3]?
Its inhibition is 1.69%.

Which results are given for `COc1cc2c(cc1OC)C(C)(C)CN1Cc3c(c(CO)c(OC)c(OC)c3OC)CC21` (centres undefined)?
inhibition [1]: 4.54%; inhibition [2]: 3.72%; inhibition [3]: 4.31%
